In PubChem BioAssay (NCI):
About 79,000 compounds went through this panel and 15% of them were active in at least one assay; those are over-represented in the sample as a whole. No stated cut-off is given here; in the data, active means growth inhibition above about 70%; inactive means the rest.

Key:
[1] = NCI Yeast Anticancer Drug Screen. Data for the rad50 strain (AID 155);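 further: 0% = growth of vehicle-only cultures of the same strain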; conditions: S. cerevisiae rad50 strain growth inhibition; at 50.0 µM; stronger effect = higher value
Outline: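 Genetically altered yeast (DNA repair pathway); compound treatment; growth inhibition vs vehicle ctrl.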

[2] = NCI Yeast Anticancer Drug Screen. Data for the mec2-1 strain (AID 157); conditions: S. cerevisiae mec2-1 strain, at 50.0 µM, stronger effect = higher value
Outline: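 Vehicle-treated cultures served as reference for growth inhibition of compound-exposed mec2-1 yeast.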

[3] = NCI Yeast Anticancer Drug Screen. Data for the sgs1 mgt1 strain (AID 161);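 further: 0% = growth of cultures given vehicle only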; conditions: S. cerevisiae sgs1 mgt1 strain, at 50.0 µM, stronger effect = higher value
Outline: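 Mutant yeast exposed to compound; growth scored against vehicle-only wells.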

[4] = NCI Yeast Anticancer Drug Screen. Data for the cln2 rad14 strain (AID 165);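 further: 0% = growth equal to vehicle treated cultures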; conditions: S. cerevisiae cln2 rad14 strain, at 50.0 µM, stronger effect = higher value
Outline: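 Each compound was tested on cln2 rad14 yeast. Inhibition of growth was calculated against vehicle-exposed controls.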

[5] = NCI Yeast Anticancer Drug Screen. Data for the bub3 strain (AID 167); conditions: S. cerevisiae bub3 mutant strain, at 50.0 µM, stronger effect = higher value
Outline: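 Yeast carrying a defined mutation is treated with each compound, and growth is compared with that of vehicle-exposed cells to give inhibition.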

[6] = NCI Yeast Anticancer Drug Screen. Data for the mlh1 rad18 strain (AID 175); conditions: S. cerevisiae mlh1 rad18 strain growth inhibition; at 50.0 µM; stronger effect = higher value
Outline: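 Vehicle-treated cultures served as the reference for growth inhibition in a yeast strain carrying DNA damage repair alterations exposed to each compound.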

Measured: growth inhibition

Cc1nsc2[nH]c(=O)n(Nc3ccc(O)cc3)c(=O)c12
inactive: [1] -13.6% | [2] 1.1% | [3] -18.7% | [4] 8.75% | [5] 5% | [6] -4.9%

CS(=O)(=O)Nc1nc2ccccc2c(=O)o1
inactive: [1] -50.8% | [2] -21.9% | [3] -15.3% | [4] -39.7% | [5] 3.75% | [6] 4.85%

CCNC(=S)NCC
inactive: [1] -11.2% | [2] -28.8% | [3] 20.6% | [4] 6.7% | [5] 0.4% | [6] 17.5%

O=S(=O)(N/N=C(/CC/C(=N\NS(=O)(=O)c1ccccc1)c1ccccc1)c1ccccc1)c1ccccc1
inactive: [1] 27.7% | [2] 5.2% | [3] 11.7% | [4] 7.55% | [5] -2% | [6] 7.95%

Cc1nn(-c2ccccc2)c(=O)n2c1nc1ccccc12
inactive: [1] -2% | [2] -9.5% | [3] 20.9% | [4] -43.1% | [5] 26.8% | [6] 11.9%

CN1CCCCCCCC(=O)C(OC(=O)c2ccc([N+](=O)[O-])cc2)CCCCCCC1 (stereo unspecified)
inactive: [1] 33.5% | [2] 4.25% | [3] 27% | [4] 9.85% | [5] 1.55% | [6] 14.1%

O=C(O)c1ccnc(-c2ccc(Cl)cc2)c1
inactive: [1] 5.5% | [2] 5.75% | [3] -1.65% | [4] -17.2% | [5] -16.8% | [6] 9.05%

CCOC(=O)CCC(Cl)(Cl)Cl
inactive: [1] 14% | [2] -9.95% | [3] -1.45% | [4] -39% | [5] -7.85% | [6] 9.2%

CS(=O)(=O)C(C#N)S(C)(=O)=O
inactive: [1] -1.85% | [2] -1.05% | [3] -6.05% | [4] -19.2% | [5] 40.9% | [6] -10.1%

O=C1C2CCOC2N=C2CCCN12 (stereo unspecified)
inactive: [1] -1.85% | [2] 5.55% | [3] -3.55% | [4] 1.65% | [5] -5.3% | [6] -11.1%

COC1=C(c2ccccc2)P(=O)(Cc2ccccc2)C(C)C1 (stereo unspecified)
inactive: [1] -6.95% | [2] 12.2% | [3] 24.6% | [4] -9.1% | [5] 48.3% | [6] 1.9%

COc1cc(C=O)c(-c2cc(OC)c(OC)cc2C=O)cc1OC
inactive: [1] 5.9% | [2] -6.65% | [3] -8.8% | [4] 0.2% | [5] -12.4% | [6] -2.15%

CC(=O)c1c[nH]cc1CO
inactive: [1] -1.7% | [2] 7.8% | [3] 8.85% | [4] 11.3% | [5] 11.6% | [6] -7.75%

COC(=O)/C(=C\Nc1cccc(C)n1)S(=O)(=O)c1ccc(C)cc1
inactive: [1] -33.9% | [2] -1.55% | [3] 18.5% | [4] -21.5% | [5] 7.3% | [6] 12.8%

CCCN(CCCCC(NC(C)=O)C(=O)NCc1ccccc1)C(=O)NC (stereo unspecified)
inactive: [1] -26.9% | [2] -27.8% | [3] -13.1% | [4] 17.9% | [5] -18.9% | [6] -14.5%

c1ccc(CCc2cccnc2)nc1
inactive: [1] 26% | [2] -4.5% | [3] -21.6% | [4] 50% | [5] -6.1% | [6] -1.7%

CCOC(=O)N1CC(C)N(C(=O)OCC)CC1C (stereo unspecified)
inactive: [1] -3.9% | [2] -7.1% | [3] 6.7% | [4] -15.8% | [5] 33.8% | [6] 8.5%

COc1ccc2nc(-c3ccccc3)cc(N=[N+]=[N-])c2c1
inactive: [1] 1.9% | [2] -0.85% | [3] -12.7% | [4] -5.35% | [5] -23.1% | [6] -12%

Cc1ccccc1N(CCC#N)C1=NN(C(=O)CC(=O)Nc2ccccc2)C(c2ccccc2)C1 (stereo unspecified)
inactive: [1] 3% | [2] 1% | [3] 12.1% | [4] 11.7% | [5] 0.85% | [6] -7.2%

CCOC(=O)c1cnc(SC)nc1Nc1cccc(C)c1
inactive: [1] -13.4% | [2] -10.4% | [3] -11.9% | [4] -18.1% | [5] 9.1% | [6] -36.1%

c1ccc2c(c1)cc1n2CC2CN=NC12 (stereo unspecified)
inactive: [1] -5.85% | [2] 14.4% | [3] -27.4% | [4] 12.3% | [5] -5.55% | [6] 10.1%
